# Screening results (PubChem)
# CYP2C19 act: human CYP2C19 activators, primary screen, biochemical, luminescence; Cytochrome P450 2C19 (Homo sapiens), P33261; activation factor at 5 µM; 96,000 tested, under 10 active; recombinant CYP2C19, luciferin-H EGE luminescence; active compounds read high; 0 = fully inhibited enzyme, 1 = untreated enzyme; AID 1025, 2008;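 active = activation factor of at least 2 at 5 µM in the primary screen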;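 note: 0 = wells with 2.5 mM tranylcypromine and 1 = vehicle-only wells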
# CYP2C9 inh: blockers of cytochrome P450 2C9 activity – biochemical, luminescence, ADME assay, primary screen; P11712; AID 777, 2007; actives 20% (n = 96,000); inhibition, % at 5 µM; CYP2C9 Supersomes, luciferin-H conversion;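 active = blocking of liver enzyme CYP2C9 beyond about 50% at 5 µM, limit read from the data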
# Target sequence (P11712 whole entry, looked up): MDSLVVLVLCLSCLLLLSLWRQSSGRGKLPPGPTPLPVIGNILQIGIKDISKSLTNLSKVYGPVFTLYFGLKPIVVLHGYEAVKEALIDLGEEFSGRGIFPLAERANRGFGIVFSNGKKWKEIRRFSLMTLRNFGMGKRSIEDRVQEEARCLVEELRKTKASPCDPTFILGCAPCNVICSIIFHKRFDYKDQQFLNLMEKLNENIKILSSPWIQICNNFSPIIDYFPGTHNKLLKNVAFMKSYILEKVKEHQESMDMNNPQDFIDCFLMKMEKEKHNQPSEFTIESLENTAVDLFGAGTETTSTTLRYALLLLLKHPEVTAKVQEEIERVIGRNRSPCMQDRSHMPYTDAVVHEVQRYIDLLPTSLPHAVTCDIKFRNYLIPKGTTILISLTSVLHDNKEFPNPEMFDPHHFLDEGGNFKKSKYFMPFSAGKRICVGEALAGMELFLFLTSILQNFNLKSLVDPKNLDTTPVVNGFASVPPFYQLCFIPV
# CYP2C9 act: human CYP2C9 activators, primary screen, biochemical, luminescence; Cytochrome P450 2C9 (Homo sapiens), P11712; recombinant CYP2C9, luciferin-H conversion; active compounds read high; factor 1 = untreated enzyme, 0 = blocked; activation factor at 5 µM; actives 1.4% (n = 96,000); AID 1024, 2008;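 active = activation factor of 2 or more for CYP2C9 at a 5 µM dose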;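 note: 0 = sulfaphenazole-blocked wells and 1 = vehicle-only wells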
# Cav32 inh: Cav3.2 calcium influx blockers – cell-based, Fluo-4 calcium fluorescence, FDSS, MLSMR library, primary screen; Voltage-dependent T-type calcium channel subunit alpha-1H (Homo sapiens), O95180; Cav3.2-expressing cells; active compounds read low; B-score at 10 µM; actives 4% (n = 100,000);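 active = single-dose well whose peak fluorescence ratio is a statistical outlier from its plate by either plate-standardised score or position-corrected B-score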
# CYP2C19 inh: blockers of cytochrome P450 2C19 activity – biochemical, luminescence, ADME assay, primary screen; P33261; CYP2C19 Supersomes, luciferin-H EGE luminescence, 30 min; inhibition, % at 5 µM; actives 21% (n = 96,000); AID 778, 2007;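 active = CYP2C19 inhibition above a set limit at 5 µM in the primary screen, cut at about 50% in these data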;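 note: plate controls were negative control wells for no effect and 2.5 mM tranylcypromine positive control for full effect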
# Active calls of the source: *; . = no result given. The list is not random: actives were taken first. Their share in the collection is about 27%.
SMILES,CYP2C19 act,CYP2C9 inh,CYP2C9 act,Cav32 inh,CYP2C19 inh
Cn1c(=O)n(CCCOc2ccc(Br)cc2)c2ccccc21,0.3,8,0.9,-4.4,70*
CCSc1oc(-c2ccccc2)nc1S(=O)(=O)c1ccccc1,1,-82,1.8,-2.6,4
Cc1ccc(-c2nc(CS(=O)(=O)CC(=O)NC3CCCCC3C)c(C)o2)cc1 (centres undefined),0.8,27,0.7,.,22
O=C(CN1CCC(Cc2ccccc2)CC1)Nc1ccc2c(c1)OCCO2,0.6,34,0.7,-4.1*,43
COc1cccc(-c2nnc(SCC(=O)N3CCCc4ccccc43)o2)c1,0.1,36,0.6,.,95*
COc1cccc(/C=N/n2c(-c3cccs3)n[nH]c2=S)c1,0.7,40,0.6,0.49,25
C=CCOC(=O)C(C#N)c1nc2ccccc2nc1N1CCN(Cc2ccc3c(c2)OCO3)CC1 (centres undefined),0.7,57*,0.4,.,26
O=C(NCc1ccc2c(c1)OCO2)c1ccc(CS(=O)(=O)c2ccc(Br)cc2)o1,0.5,95*,0.1,-3.6,55*
CCCCNc1oc(-c2cccs2)nc1S(=O)(=O)c1ccccc1,0.8,30,0.7,-3.3*,19
COc1cc2nc(-c3cccs3)oc(=O)c2cc1OC,.,.,.,0.23,.
COc1ccc(C(=O)NCc2cccnc2)cc1Br,0.7,72*,0.3,-0.87,28
Cn1cc(SCC(=O)NCC2CCCO2)c2ccccc21 (centres undefined),0.6,-120,2.2*,-0.66,36
COc1ccc(CCCc2nnc(SCC(=O)Nc3ccc(C)c(C)c3)o2)cc1,0.7,10,0.9,-0.22,26
CCOC(=O)c1c(C)n(C)c2ccc(OCC(O)CN3CCC(C)CC3)cc12 (centres undefined),1,-5,1.1,-5.3*,-2
N#CC1=C2SCN(c3ccccc3)CN2C(=O)CC1c1cccs1 (centres undefined),0.5,83*,0.2,-0.0038,50*
COCCNC(=O)C1CC(c2cccc(F)c2)=NO1 (centres undefined),.,.,.,0.044,.
CCOC(=O)Nc1c(O)ccc2oc(C)c(-c3ccccc3)c12,0.8,24,0.8,.,21
COCCn1nnnc1C(C(C)C)N1CCN(C(=O)c2ccco2)CC1 (centres undefined),1,-10,1.1,-1.4,4
Cc1ccc2oc(-c3cccc(NC(=O)C4CCCO4)c3)nc2c1 (centres undefined),0.9,20,0.8,-2.4,12
COC(=O)c1cn(CC(=O)NC2CCCCCC2)c2ccccc12,.,.,.,1.3,.
COc1ccc(S(=O)(=O)N2CCC(C(=O)N3CCCCCC3)CC2)cc1,0.2,-152,2.5*,-0.043,85*
COC(=O)C(O)(CC(=O)Nc1ccccc1OC)C(F)(F)F (centres undefined),.,.,.,-0.9,.
Cc1c(OCc2nn[nH]n2)ccc2c3c(c(=O)oc12)CCC(C)C3 (centres undefined),0.2,98*,0,-1.5,85*
Cc1cc(C)n2ncc(C(=O)NCc3cccnc3)c2n1,0.9,3,1,0.64,9
O=C(c1ccccc1OCc1ccccc1Br)N1CCN(c2ncccn2)CC1,0,99*,0,.,97*
SMILES,CYP2C19 act,CYP2C9 inh,CYP2C9 act,Cav32 inh,CYP2C19 inh
Cc1ccccc1CS(=O)(=O)c1nnc([C@H](CC(C)C)NC(=O)OC(C)(C)C)o1,0.7,76*,0.2,-1.1,29
COc1ccc(-c2noc(CSc3nnc(Cc4ccccc4)n3-c3ccc(Cl)cc3)n2)cc1,0.1,80*,0.2,-4.4,87*
COc1ccc2c(c1)S/C(=C\C(=O)c1ccncc1)N2C,0.3,62*,0.4,-0.12,73*
O=S(=O)(c1cccs1)N1CCN(CC(O)COc2cc(Cl)ccc2Cl)CC1 (centres undefined),0.5,35,0.7,-2.6,46
CCc1ccc(NC(=O)Cc2cn(C)c3ccccc23)cc1,0.6,-149,2.5*,-4.8*,42
Cc1ccc2c(c1)nnn2C1CCN(CC(=O)Nc2ccc3c(c2)OCCO3)CC1,0.7,50*,0.5,1.2,27
CCOc1c(C)cc2[nH]c(CCC(=O)O)nc2c1C,.,.,.,0.42,.
CCCCC(CCC(=O)Nc1ccc(C(=O)OC)cc1)C(=O)O (centres undefined),.,.,.,0.12,.
O=C(CSc1nnc(-c2ccccc2)o1)c1nnc(-c2ccccc2)o1,0.9,74*,0.3,0.0053,9
O=C(Nc1nccs1)c1ccc(Cl)c(S(=O)(=O)N2CCCCC2)c1,0.3,53*,0.5,-2.9,65*
Cc1cccc(N(C)C(=O)c2cc3cc4ccc(C)cc4nc3o2)c1,0.3,24,0.8,-5.1*,70*
CCOC(=O)C(C)Sc1nnc(-c2ccccc2O)n1-c1ccc(C)cc1 (centres undefined),0.5,26,0.7,-4.6,48
c1ccc(C2(c3ccccc3)OCC(Cn3cncn3)O2)cc1 (centres undefined),0.3,52*,0.5,-0.1,66*
CCn1c(SCC(=O)c2ccc(F)cc2)nnc1-c1ccoc1C,0.6,31,0.7,0.1,38
O=C(OCc1cc(Cl)ccc1OC(F)F)c1cc(S(=O)(=O)O)ccc1O,1,73*,0.3,0.15,3
COC(=O)c1cccc(Cn2nnc3ccccc3c2=O)c1,0.5,26,0.7,-0.46,51*
COc1cc(OC)cc(-c2nnc(SCC(=O)N(C(C)C)C(C)C)o2)c1,0.3,-133,2.3*,-1.9,72*
COc1ccc(C(=O)c2cnc3cc4c(cc3c2C)OCO4)cc1,0.1,65*,0.4,0.091,95*
O=C1c2ccccc2C(=O)N1Cc1nc(-c2ccccc2)no1,0.5,14,0.9,0.35,49
CCCn1nc2cc(C(=O)N(CC)c3ccc(OC)cc3)ccc2c1OCC,0.8,26,0.7,-0.56,17
CCC(=O)Nc1cccc2c1C(=O)N(C)C2=O,.,.,.,0.28,.
COC(=O)c1ccc(NS(=O)(=O)c2cc(C)ccc2OC)cc1,0.9,55*,0.4,-1.9,13
CCCSc1nnc(-c2cccc(S(=O)(=O)N(C)C)c2)n1-c1cc(OC)ccc1OC,0.2,86*,0.1,-1.9,77*
CCNc1nc(SC(C)C(=O)OC)nc(N2CCOCC2)n1 (centres undefined),0.7,34,0.7,0.048,27
CCc1ccc(C(=O)COC(=O)c2cccc(N3C(=O)c4c(C)nc5ccccc5c4C3=O)c2)cc1,1,36,0.6,.,-5
COc1cc(C(=O)O)nc2ccccc12,1.1,1,1,0.99,-6
CC1N/C(=C\C(=O)c2ccccc2)N(O)C1(C)C (centres undefined),0.6,30,0.7,0.26,44
Cc1cnc(-c2nnc(N(C)C(=O)C3CCOC3)s2)cn1 (centres undefined),1.1,-21,1.2,0.0091,-14
